Experiment in all cases: yeast three-hybrid, YBZ-1, SC-Leu-His + 0.5 mM 3-AT, 4 days
What all share (settings): tags: N-Gal4 AD-HA kept; label: inside an RPR1-promoter hybrid RNA with tandem MS2 sites; ssRNA

Assay [1] has as its target PUM1 PUF domain R4-QRG (Homo sapiens, UniProt Q14671 828-1176, N971Q;H972R;Q975G). A digest of the protocol:
(§1)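 Pumilio-1 PUF domain libraries, randomized at the three base-contacting residues of each repeat, were co-expressed with matching RNA elements from a centromeric plasmid in strain YBZ-1, which carries a LexA–MS2 coat fusion and a HIS3 reporter. Transformants grew for four days on SC-Leu (input) or on SC-Leu-His + 0.5 mM 3-AT (selection), and the repeat regions were PCR-amplified and Illumina-sequenced. The interaction score is the log change in variant frequency from input to selection. That logarithm is base 2, with a pseudocount of 1 where a variant was absent.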

The target in assay [2] is T1, PUM1 PUF domain R6-FYC (Homo sapiens, UniProt Q14671 828-1176, N1043F;Q1047C).
T1 sequence: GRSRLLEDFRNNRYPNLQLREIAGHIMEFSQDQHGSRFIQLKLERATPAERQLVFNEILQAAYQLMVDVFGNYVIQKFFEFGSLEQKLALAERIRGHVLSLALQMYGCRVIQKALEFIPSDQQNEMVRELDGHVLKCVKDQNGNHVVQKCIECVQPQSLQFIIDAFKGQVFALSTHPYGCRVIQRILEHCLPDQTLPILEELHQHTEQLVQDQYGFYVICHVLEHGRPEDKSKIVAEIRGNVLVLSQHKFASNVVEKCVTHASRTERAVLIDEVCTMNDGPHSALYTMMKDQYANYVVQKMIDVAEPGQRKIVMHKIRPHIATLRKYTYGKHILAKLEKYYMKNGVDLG
A digest of the protocol:
as §1

In assay [3] the target is PUM1 PUF domain R8-LYG (Homo sapiens, UniProt Q14671 828-1176, N1122L;Q1126G). A digest of the protocol: as §1
Assay [4] concerns the target PUM1 PUF domain R5-GFY (Homo sapiens, UniProt Q14671 828-1176, C1007G;R1008F;Q1011Y). A digest of the protocol:
as §1

Assay [5] has as its target T2, PUM1 PUF domain R6-TFR (Homo sapiens, UniProt Q14671 828-1176, N1043T;Y1044F;Q1047R).
T2 sequence: T1 sequence with F216T, Y217F, C220R
A digest of the protocol: as §1

For assay [6], the target named is PUM1 PUF domain R7-RSG (Homo sapiens, UniProt Q14671 828-1176, S1079R;N1080S;E1083G). A digest of the protocol: as §1
The target in assay [7] is PUM1 PUF domain R5-RCI (Homo sapiens, UniProt Q14671 828-1176, C1007R;R1008C;Q1011I). A digest of the protocol: as §1
Assay [8] addresses PUM1 PUF domain R1-RIT (Homo sapiens, UniProt Q14671 828-1176, S863R;R864I;Q867T). A digest of the protocol: as §1
Assay [9] has as its target PUM1 PUF domain R3-RNP (Homo sapiens, UniProt Q14671 828-1176, C935R;R936N;Q939P). A digest of the protocol:
as §1

Assay [10] addresses PUM1 PUF domain R2-QWW (Homo sapiens, UniProt Q14671 828-1176, N899Q;Y900W;Q903W). A digest of the protocol:
as §1

Changes are numbered by the printed parent chain.

For “GGCUAGAACUAGUGGAUCCCCCGGCGCCCGGCGGCUCGAGCCCGGGUAAGUGUAAAUAGUCUGCAUGCCGCCGGGCGCCAUGCCUGCAGGUCGACUCUAGAAAACAUG”, the binding signal in assay [1] is 3.75 log2 enrichment (interaction score); in assay [2] it was 3.33 log2 enrichment (interaction score); in assay [3] it was 0.62 log2 enrichment (interaction score); in [4], 3.55 log2 enrichment (interaction score); in assay [5] it was 5.59 log2 enrichment (interaction score). Take “GGCUAGAACUAGUGGAUCCCCCGGCGCCCGGCGGCUCGAGCCCGGGUAAGUCUAAAUAGUCUGCAUGCCGCCGGGCGCCAUGCCUGCAGGUCGACUCUAGAAAACAUG”: the binding signal in assay [6] is 0.33 log2 enrichment (interaction score). On the same count and under the same terms, next, “GGCUAGAACUAGUGGAUCCCCCGGCGCCCGGCGGCUCGAGCCCGGGUAAGUUUAAAUAGUCUGCAUGCCGCCGGGCGCCAUGCCUGCAGGUCGACUCUAGAAAACAUG”: 2.86 log2 enrichment (interaction score). For “GGCUAGAACUAGUGGAUCCCCCGGCGCCCGGCGGCUCGAGCCCGGGUAAGUGUCAAUAGUCUGCAUGCCGCCGGGCGCCAUGCCUGCAGGUCGACUCUAGAAAACAUG”, the binding signal in assay [7] was 2.64 log2 enrichment (interaction score). Regarding “GGCUAGAACUAGUGGAUCCCCCGGCGCCCGGCGGCUCGAGCCCGGGUAAGUGUAAAUCGUCUGCAUGCCGCCGGGCGCCAUGCCUGCAGGUCGACUCUAGAAAACAUG”, the binding signal in assay [8] was 5.29 log2 enrichment (interaction score).

Take “GGCUAGAACUAGUGGAUCCCCCGGCGCCCGGCGGCUCGAGCCCGGGUAAGUGUAAUUAGUCUGCAUGCCGCCGGGCGCCAUGCCUGCAGGUCGACUCUAGAAAACAUG”: the binding signal in assay [9] was 4.2 log2 enrichment (interaction score). “GGCUAGAACUAGUGGAUCCCCCGGCGCCCGGCGGCUCGAGCCCGGGUAAGCGUAAAUAGUCUGCAUGCCGCCGGGCGCCAUGCCUGCAGGUCGACUCUAGAAAACAUG”: in [3], the binding signal was 2.57 log2 enrichment (interaction score). “GGCUAGAACUAGUGGAUCCCCCGGCGCCCGGCGGCUCGAGCCCGGGUAAGUGUAAAGAGUCUGCAUGCCGCCGGGCGCCAUGCCUGCAGGUCGACUCUAGAAAACAUG”: in assay [10], the binding signal was 5.58 log2 enrichment (interaction score).

For the sequence “GGCUAGAACUAGUGGAUCCCCCGGCGCCCGGCGGCUCGAGCCCGGGUAAGUGUUAAUAGUCUGCAUGCCGCCGGGCGCCAUGCCUGCAGGUCGACUCUAGAAAACAUG”, the binding signal in [4] was 2.65 log2 enrichment (interaction score). “GGCUAGAACUAGUGGAUCCCCCGGCGCCCGGCGGCUCGAGCCCGGGUAAGUGCAAAUAGUCUGCAUGCCGCCGGGCGCCAUGCCUGCAGGUCGACUCUAGAAAACAUG”: the binding signal in assay [5] was 5.38 log2 enrichment (interaction score).

The values above are taken from PMC8384837, “Expanding the binding specificity for RNA recognition by a PUF domain”.
